Hits are enriched below; roughly 2% of the tested compounds scored in any of these assays.
NPSR antagonist: antagonists of human neuropeptide S receptor cAMP signaling; CHO-NPSR cells, cAMP TR-FRET, antagonist mode; Q6W5P4; Potency, µM (top dose mostly 38.3 µM), for the others: at the top dose activity change, negative = inhibition, most hits filed as inhibitors; 220,000 compounds, 1% hits; further: potency means the concentration at half of the fitted maximal effect; on the % scale 0 is the no-effect control and ±100 the full control effect; nearly all actives have a fitted effect of over 50% in size
PKM2 activator: activators of human pyruvate kinase M2; P14618; purified PKM2, Kinase-Glo ATP luminescence, activation; response scale: 0% is enzyme alone, no compound; Potency, µM (highest dose often 57.5 µM), inactives show at the highest dose activation, most hits filed as activators; 260,000 compounds, 0.34% hits; further: potency means the concentration at half of the fitted maximal effect; on the % scale 0 is the no-effect control and ±100 the full control effect; nearly all actives have a fitted effect of over 55% in size
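hPK-M2, >95% pure; 0.1 mM ADP / 0.5 mM PEP final; imidazole pH7.2 buffer w/ 7 mM MgCl2, 50 mM KCl; 1 h RT; Kinase-Glo lum. Intermediate enzyme activity for dual inhibitor/activator qHTS.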
ClpP mod: qHTS Assay for Activators of ClpP | 340,000 compounds, 1.9% hits | AID 651965, 2013 | ATP-dependent Clp protease proteolytic subunit (Bacillus subtilis (strain 168)), P80244 | purified B. subtilis ClpP, FRET peptide cleavage, 20 min | Potency, µM (series often up to 57.5 µM), for the others: top-dose activity change, negative = active; active means well fitted falling curve with a large enough effect; inconclusive means small, poorly fitted or top-dose-only effect; inactive means no such curve, though single readings can be large or run the other way; further: potency means the concentration at half of the fitted maximal effect; the source files actives as falling curves though it sought activators and does not explain the sign; nearly all actives have a fitted effect of over 65% in size
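Buffer: 100 mM Tris/HCl pH8, 100 mM KCl, 0.05% low protease BSA, 2.5% glycerol, 0.01% Tween-20. ClpP 10 microg/mL final; 20 min RT; delta FRET normalized to ADEP and DMSO controls.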
IL2 activator: activators of IL-2; IL-2 activation reporter assay, cell-based qHTS; stimulated with anti-CD3/CD4/CD28 beads; in transgenic mouse T cells; activation, % (series mostly up to about 46 µM); 360,000 compounds, 0.065% hits; in the data active means activation above about 50%; inconclusive means mostly about 30% to 49%; further: 0% is about no effect
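Readout: EGFP and DsRed signals by fluorescent plate cytometry. Unstimulated transgenic mouse T cells received compound 60 min before antibody-bead stimulation, then incubated 18 h at 37 degrees C.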
An asterisk follows results filed as active; ? = inconclusive; · = no result given; [ ] = dose if it differs, or a comment. Unless noted, the call rests on the fitted dose curve; in most records, active means well fitted curve in the direction sought with a large enough effect; inconclusive means small, poorly fitted or top-dose-only effect, or another doubt; inactive means no such curve, though single readings can be large; an effect the other way counts as inactive or inconclusive.

SMILES	NPSR antagonist	PKM2 activator	ClpP mod	IL2 activator
Cc1cccc(N(C(=O)C(F)(F)F)C(C(=O)NC2CCCCC2)c2cccs2)c1 (stereo not drawn)	-22%[46.1 µM]	-1%	2%	-1
COc1ccccc1S(=O)(=O)N1CCn2cccc2C1C (stereo not drawn)	·	·	28µM*	0
CCc1ccccc1NC(=O)c1sc2nc(C)cc(C)c2c1N	·	1%	32µM*	0
C[C@@H]1CN([C@@H](C)CO)C(=O)CCCn2nncc2CO[C@@H]1CN(C)C(=O)Nc1cccc2ccccc12	·	·	4%	2
CC(Oc1ccc(-c2nnco2)cc1)C(=O)N1CCOCC1 (stereo not drawn)	·	·	2%	2
Cc1ccc(CNC(=O)c2nn(-c3ccc(Cl)cc3)nc2CO)cc1	·	·	25µM*	·
CCCNC(=O)COC(=O)c1ccc(-c2ccccc2)cc1	-3%	·	·	0
N=c1c(C(=O)NCc2ccc(F)cc2)cc2c(=O)n3ccccc3nc2n1CCCN1CCOCC1	7%[46.1 µM]	-4%	?	0
Cc1cc(=O)oc2c3c4c(cc12)OCCN4CCC3	-19%[46.1 µM]	22%	22µM*	-1
C=CCOC(=O)C1=C(C)NC(SCC)=C(C#N)C1c1ccc(Cl)cc1 (stereo not drawn)	10µM*	-3%	-25%	-1
COc1ccc(CCNC(=O)C2CCC(=O)N(CC3CCCCC3)C2)cc1 (stereo not drawn)	·	1%	32µM*	-2
Cc1ccc(SCC(=O)OCC(=O)N(CC(C)C)C2CCS(=O)(=O)C2)cc1C (stereo not drawn)	·	·	1%	1
C[C@H]1CC[C@]2(O[C@H](CCO)C[C@H](O)[C@H]2O)O1	·	·	1%	1
O=C1ON=C(c2ccccc2)/C1=C/c1ccc(O)c(O)c1	·	·	-3%	-4
Cc1nc(SCC(=O)NC2CCS(=O)(=O)C2)c2c3c(sc2n1)CCC3 (stereo not drawn)	·	·	0%	1
CCO[C@H]1OC(C(=O)NCc2ccccc2)=C[C@@H](C)[C@@H]1CCCO	-10%	0%	1%	0
CCCN(C(=O)COC(=O)c1cc(CC)c(C)s1)c1c(N)n(Cc2ccccc2)c(=O)[nH]c1=O	·	·	-7%	0
CC(=O)Nc1ccccc1NC(=O)COc1cccc2ccccc12	·	6%	-1%	-2
Cc1cccc2c(N=Nc3ccc(S(=O)(=O)Nc4cccc(Cl)c4)cc3[N+](=O)[O-])c(O)[nH]c12	-3%	-1%	1%	0
COc1ccc(N=C2S/C(=C\c3ccc(N4CCOCC4)o3)C(=O)N2CCc2c[nH]c3ccccc23)cc1	?	3.2µM*	·	·
C=C(C(=O)c1ccccc1)C(C)C(=C)C(=O)c1ccccc1	10µM*	6%	2%	-1
N#C/C(C(=O)N1CCOCC1)=c1/s/c(=C\c2ccccn2)c(=O)n1-c1ccccc1	-12%	-1%	·	2
CN1CCc2c(sc3c2C(=O)NC(c2ccccn2)N3)C1 (stereo not drawn)	-6%[46.1 µM]	-22%	16µM*	0
Cc1ccc(S(=O)(=O)CC(=O)N2CCN(c3cccc(C(F)(F)F)c3)CC2)cc1	·	-2%	30%	-3
Cc1ccc(S(=O)(=O)c2cn(Cc3ccccc3)c3cc(N4CCOCC4)c(F)cc3c2=O)cc1	·	·	28µM*	·
SMILES	NPSR antagonist	PKM2 activator	ClpP mod	IL2 activator
OCCC1CN(CCCc2ccccc2)CCN1Cc1ccc(F)cc1 (stereo not drawn)	·	11%	32µM*	2
CC(=O)N(C)c1ccc(NC(=S)Nc2cccc3ccccc23)cc1	25%	4%	32µM*	-1
CC(=O)Nc1ccc(NC(=O)c2ccc(NS(=O)(=O)c3cc(C(C)(C)C)cc(C)c3C)cc2)cc1	-30%	-7%	28µM*	2
Cc1nnc(NCc2ccco2)c2ccccc12	2%[46.1 µM]	-3%	25µM*	0
O=C(CCCNS(=O)(=O)c1cccs1)N1CCN(c2cccc(Cl)c2)CC1	2%[46.1 µM]	-3%	-1%	-1
OC(CNCCC1C=Nc2ccccc21)Cn1c2ccc(Cl)cc2c2cc(Cl)ccc21 (stereo not drawn)	10µM*	2%	28µM*	-1
CCOc1ccc(S(=O)(=O)NCc2ccc(Cl)cc2)c2cccnc12	10%	0%	16µM*	0
COc1cc2c3nnc(-c4ccc(F)cc4)c-3cn(Cc3cccc(F)c3)c2cc1OC	1%	-2%	-16%	76*
CCOC(=O)C1CCN(C(=O)CSCc2nc(-c3ccc(OCC)cc3)oc2C)CC1	-5%[46.1 µM]	-1%	28µM*	3
COC(=O)c1ccc(C2/C(=C(/O)c3ccc4c(c3)CC(C)O4)C(=O)C(=O)N2Cc2ccncc2)cc1 (stereo not drawn)	·	·	-3%	-3
Nc1nc2ccccc2cc1C(=O)NCc1cccs1	·	·	4%	-1
Cc1ccc(NC(=O)COC(=O)C2CC2C)c(S(=O)(=O)N2CCCCC2)c1 (stereo not drawn)	7%[46.1 µM]	-3%	0%	-1
CC(C)c1nnc(NC(=O)c2cc3ccccc3o2)s1	·	·	·	0
Cc1cc(C)c(C#N)c(N2CCSCC2)n1	7%[46.1 µM]	-2%	35µM*	0
Cc1ccccc1NC(=O)C1CCCN(S(=O)(=O)c2cnc[nH]2)C1 (stereo not drawn)	5%[46.1 µM]	-5%	1%	-3
O=c1c2ccccc2c(C=Nc2ccccc2O)c(O)n1-c1nccs1	47%	-5%	-1%	64*
O=C(C[n+]1cc(-c2ccc(Cl)cc2)n2c1CCCCC2)c1ccccc1	6%	-1%	1%	-1
CCOc1ccc2cc(C#N)c(SCC(=O)NC(C)CC)nc2c1 (stereo not drawn)	6.3µM*	12%	·	·
CC(=O)Nc1ccc2[nH]c(C)c(CC=C(Cl)Cl)c(=O)c2c1	-13%[46.1 µM]	14%	32µM*	-2
Cc1nc2c(c(=O)n1Cc1ccccc1Cl)c1nc3ccccc3nc1n2Cc1ccco1	13µM*	?	·	·
COc1ccc(CNCCc2ccc([N+](=O)[O-])cc2)c(OC)c1OC	·	3%	-1%	0
Brc1ccc(-c2nc3ccccc3s2)s1	13µM*	-9%	28µM*	3
COc1ccc(CCNC(=O)COC(=O)c2ccc(N3CCCC3=O)cc2)cc1	-6%	3%	·	1
CC(=O)Nc1ccc2oc(-c3cc(F)c(F)cc3Cl)nc2c1	1%[46.1 µM]	-2%	18µM*	2
CCCCCn1c(=O)[nH]c2cc(C(=O)NCCCN3CCCCC3)ccc2c1=O	18%[46.1 µM]	-17%	28µM*	-2
SMILES	NPSR antagonist	PKM2 activator	ClpP mod	IL2 activator
O=C(Nc1ncn[nH]1)c1ccc(Cl)c(S(=O)(=O)Nc2ccc(Cl)cc2)c1	-9%	0%	32µM*	-2
O=C(CSc1nnc(CCCN2C(=O)c3cccc4cccc(c34)C2=O)n1-c1ccccc1)N1CCCCC1	-20%[46.1 µM]	0%	?	0
Cc1ccc(N=Nc2[nH]c3ccccc3c2O)cc1	14%	-6%	25µM*	5
Cc1ccc(C(=O)c2oc3ccccc3c2NC(=O)COc2ccc(C(C)C)cc2)cc1	·	·	6%	·
COc1ccc(C(CC(=O)Nc2ncccc2C)N2Cc3ccccc3C2=O)cc1 (stereo not drawn)	·	·	·	0
CCOC(=O)c1ccc(S(=O)(=O)N2CCN(C(=O)c3cc4ccccc4o3)CC2)cc1	·	·	1%	-2
O=C(c1cnn(C(=O)COc2ccc(Cl)cc2)c1)c1ccccc1O	6%	3%	37%	-1
CC(C)Cc1nc(C(N)=O)c2[nH]c(=O)n(-c3ccc(F)cc3)c2n1	-6%[46.1 µM]	-1%	6%	-1
N#Cc1c(-c2cccs2)nc(SCc2ccc(Cl)cc2)[nH]c1=O	?	32µM*	·	1

Compound activity as filed in PubChem.
